Source: PubChem BioAssay AID1347146 (National Center for Advancing Translational Sciences (NCATS), 2019)
Records with an inconclusive call do not appear. Active and inactive are the calls of the source. Calls follow the shape of the dose curve; as a rule, active = well fitted inhibition curve with a large enough effect; inconclusive = small, poorly fitted or top-dose-only effect; inactive = no such curve, though single readings can be large or run the other way.
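For activity change, negative = inhibition in this document: plate controls were DMSO without inhibitor for no effect and no-enzyme control for full effect.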
Potency is read from the fitted curve at half-maximal effect.

These molecules were tested against Nicotinamide N-methyltransferase (Homo sapiens) (UniProt P40261) (assay: qHTS Assay for Inhibitors of N-terminal methyltransferase 1 (NTMT1): NNMT MTaseGlo counterscreen assay). Conditions: NNMT enzyme, MTase-Glo luminescence counterscreen; series mostly up to 57.1 µM; activity change, negative = inhibition: at the top concentration.
Sequence of Nicotinamide N-methyltransferase (Homo sapiens) (P40261 whole entry, looked up): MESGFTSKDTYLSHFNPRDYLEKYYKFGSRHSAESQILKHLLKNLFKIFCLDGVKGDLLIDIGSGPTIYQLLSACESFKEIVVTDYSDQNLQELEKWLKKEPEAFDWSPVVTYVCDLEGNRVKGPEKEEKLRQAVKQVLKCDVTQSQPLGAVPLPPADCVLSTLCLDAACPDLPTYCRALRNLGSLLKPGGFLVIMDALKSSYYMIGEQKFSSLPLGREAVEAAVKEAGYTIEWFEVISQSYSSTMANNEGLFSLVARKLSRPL
In short: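 Luminescent MTase-Glo read-out of SAH from nicotinamide methylation: 1 µM nicotinamide, 100 µM SAM, 125 nM NNMT, 30 min RT after ~15 min compound preincubation. Values normalized to no-enzyme/DMSO controls, Hill-fitted.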
For `CN(C)CCCN1c2ccccc2Sc2ccccc21`, the “activity change, negative = inhibition” value was -9.98% (inactive). `c1cc(CN2CCCCC2)cc(OCCCNc2nc3ccccc3s2)c1` was tested, and the “activity change, negative = inhibition” value was -18.2% (inactive). With `[N-]=[N+]=Nc1nc2c(N)ncnc2n1C1OC(CO)C(O)C1O` (centres undefined) the “activity change, negative = inhibition” value was -19.6% (inactive). With `Clc1ccc(N2CCN(Cc3c[nH]c4ncccc34)CC2)cc1` the “activity change, negative = inhibition” value was -2.3% (inactive). In the case of `Cc1[nH]c(=O)c(C#N)cc1-c1ccc2nccn2c1`, the “activity change, negative = inhibition” value is reported as -11.5% (inactive). For `O=C1c2c(O)cc(O)cc2OC(c2ccc(O)c(O)c2)C1O` (centres undefined), the “activity change, negative = inhibition” value was -6.75% (inactive). With `Oc1ccc(Cn2cc[nH]c2=S)cc1` the “activity change, negative = inhibition” value was -10.6% (inactive). With `Oc1cc(O)c2c(c1)O[C@H](c1ccc(O)c(O)c1)[C@@H](O)C2` the “activity change, negative = inhibition” value was -8.77% (inactive). With `N#CC(C#N)=C(N)/C(C#N)=C/c1ccc(O)cc1` the “activity change, negative = inhibition” value was -11% (inactive). With `Cn1ncc(S(=O)(=O)Cc2ccccc2)c(Br)c1=O` the “activity change, negative = inhibition” value was -13.1% (inactive). With `COc1cc2c(NC3CCN(C)CC3)cc(N3CCCCN(C)CC3)cc2cc1OCCOCCN(C)C` the “activity change, negative = inhibition” value was -7.49% (inactive). In the case of `Nc1nc(=S)c2ncn([C@@H]3O[C@H](CO)[C@@H](O)[C@H]3O)c2[nH]1`, the “activity change, negative = inhibition” value is reported as -12.2% [at 38.3 µM] (inactive). For `N.N.N.N.N.N.N.N.N.N.N.N.N.N.O.O.[Ru+4].[Ru+5].[Ru+5]`, the “activity change, negative = inhibition” value was -1.41% (inactive). For `Nc1nc(Cl)nc2c1ncn2[C@@H]1O[C@H](COP(=O)(O)OP(=O)(O)OP(=O)(O)O)[C@@H](O)[C@H]1O`, the “activity change, negative = inhibition” value was 30.3% (inactive). With `CC(Cc1ccc(O)c(O)c1)C(C)Cc1ccc(O)c(O)c1` (centres undefined) the Potency was 39.8 µM (active). In the case of `C#CCN(C)CCCOc1ccc(Cl)cc1Cl`, the “activity change, negative = inhibition” value is reported as -13.2% (inactive). For `Nc1[nH]c(=O)nc2c1ncn2C1OC(CO)C(O)C1O` (centres undefined), the “activity change, negative = inhibition” value was -17% (inactive). `Oc1ccc(O)cc1` was tested, and the Potency was 39.8 µM (active). For `Cc1cccc(C2CN(C)CCc3c2cc(O)c(O)c3Cl)c1` (centres undefined), the “activity change, negative = inhibition” value was -16.8% (inactive).
